The record followed here is PubChem BioAssay AID1053173 (Broad Institute, 2014).

The structures appear in SMILES notation. In all, about 1,500 compounds went through this assay and about 390 (26%) were called active. No rule for the calls is given here. A selection follows. Where a call stands in place of a potency, no number is given. Potency and affinity values are given separately.

Chain of Histone-lysine N-methyltransferase NSD2 (Homo sapiens) (O96028 whole entry, looked up): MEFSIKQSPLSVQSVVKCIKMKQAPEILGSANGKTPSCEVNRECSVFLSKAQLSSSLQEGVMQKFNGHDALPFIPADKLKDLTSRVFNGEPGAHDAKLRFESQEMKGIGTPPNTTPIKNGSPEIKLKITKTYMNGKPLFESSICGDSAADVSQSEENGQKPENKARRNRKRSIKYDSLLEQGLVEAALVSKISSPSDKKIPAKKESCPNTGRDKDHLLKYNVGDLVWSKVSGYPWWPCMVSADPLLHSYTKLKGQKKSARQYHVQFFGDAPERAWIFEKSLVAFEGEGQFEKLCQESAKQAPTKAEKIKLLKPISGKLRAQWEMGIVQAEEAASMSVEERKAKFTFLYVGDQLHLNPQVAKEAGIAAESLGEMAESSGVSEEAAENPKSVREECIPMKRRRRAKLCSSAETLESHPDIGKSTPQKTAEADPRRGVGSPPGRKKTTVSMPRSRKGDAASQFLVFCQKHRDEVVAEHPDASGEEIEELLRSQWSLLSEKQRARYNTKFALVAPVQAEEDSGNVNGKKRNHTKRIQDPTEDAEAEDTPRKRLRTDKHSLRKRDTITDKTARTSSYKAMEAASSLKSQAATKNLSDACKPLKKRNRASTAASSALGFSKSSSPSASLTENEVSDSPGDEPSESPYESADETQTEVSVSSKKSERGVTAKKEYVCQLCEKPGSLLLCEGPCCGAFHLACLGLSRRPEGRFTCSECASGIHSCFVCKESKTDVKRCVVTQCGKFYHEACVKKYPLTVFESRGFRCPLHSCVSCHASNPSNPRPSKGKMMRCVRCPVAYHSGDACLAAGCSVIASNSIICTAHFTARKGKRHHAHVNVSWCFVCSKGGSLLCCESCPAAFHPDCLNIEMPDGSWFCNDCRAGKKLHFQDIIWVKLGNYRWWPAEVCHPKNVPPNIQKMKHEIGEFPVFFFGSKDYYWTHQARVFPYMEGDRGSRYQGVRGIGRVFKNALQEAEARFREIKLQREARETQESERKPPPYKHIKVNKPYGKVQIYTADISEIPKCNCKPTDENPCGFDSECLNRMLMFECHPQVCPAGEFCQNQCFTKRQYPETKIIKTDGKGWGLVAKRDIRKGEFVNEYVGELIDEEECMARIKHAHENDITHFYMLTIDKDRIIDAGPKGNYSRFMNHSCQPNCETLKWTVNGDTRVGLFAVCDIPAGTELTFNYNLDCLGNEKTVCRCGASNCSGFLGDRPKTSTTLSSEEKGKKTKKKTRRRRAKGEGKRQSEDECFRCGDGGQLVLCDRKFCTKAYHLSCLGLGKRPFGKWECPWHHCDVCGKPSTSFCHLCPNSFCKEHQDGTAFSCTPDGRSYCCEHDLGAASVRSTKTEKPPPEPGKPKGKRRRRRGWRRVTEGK

The assay addresses Histone-lysine N-methyltransferase NSD2 (Homo sapiens) (UniProt O96028). Kind of assay: blockers of NSD2 H4 peptide methylation – biochemical, AlphaScreen, cherry-picked samples, dose response (AID 1053173). The following applies: 120 min; series mostly up to 10 µM.
In the case of `CCOc1cc(/C=C/C(=O)OCC(=O)NCCN2C(=O)CSC2=O)ccc1OCC(C)C`, the molecule was classed as inactive.

Take `Cc1cccc(-n2c3nc(=O)[nH]c(=O)c-3cc3cc([N+](=O)[O-])ccc32)c1`: the outcome was inactive.

On to `Cc1c(NC(=O)CN2C(=O)C(=O)c3ccccc32)c(=O)n(-c2ccccc2)n1C`, for which the result was inactive.

With `Cc1c(N=NC2=C(O)CC(C)(C)CC2=O)c(=O)n(-c2ccccc2)n1C`, the result was inactive.

On to `C/C(=C\C(=O)c1cccnc1)Nc1ccc(O)cc1`, for which the molecule was called inactive.

Turning to `COc1ccc(CCNC(=O)CN2C(=O)C(=O)N(C3CCCC3)C2=O)cc1OC`, the result was inactive.

As for `CN(C)Cc1csc(NC(=O)Nc2cccc(Cl)c2)n1`, the outcome was inactive.

As to `Cn1c(N2CCCC2)nc2c1c(=O)n(Cc1ccc(Cl)cc1)c(=O)n2C`, the result was inactive.

In the case of `COCCN(C(=O)CCC(=O)Nc1cc(C)on1)C(C(=O)NC(C)(C)C)c1ccccc1Cl` (stereo not given), the molecule was classed as inactive.

Take `COc1ccc(C(C[N+](=O)[O-])c2c(C)[nH]n(-c3ccccc3)c2=O)cc1` (stereo not given): the molecule was called inactive.

Turning to `COc1ccc(Cc2ccccc2C(=O)O)cc1`, the outcome was inactive.

For `O=C(NNS(=O)(=O)c1ccc(F)cc1F)c1csc(-c2cccnc2)n1`, the molecule was classed as inactive.

Consider `Cc1nn2c3ccccc3n(CCN3CCCCC3)c2nc1=O`, for which the outcome was inactive.

Turning to `O=C(NCCN1CCCCC1)/C(=C/c1ccco1)NC(=O)c1ccccc1`, the molecule was classed as inactive.

In the case of `O=C(COc1ccccc1O)NCCN1CCOCC1`, the call was inactive.

On to `O=C(CCc1ccccc1)NCCCN1CCOCC1`, for which the molecule was called inactive.

With `O=C(NCCCN1CCCC1=O)Nc1ccc(Cl)cc1Cl`, the outcome was inactive.

For `O=C(O)Cc1sc(NC2CCCCC2)nc1-c1ccc(Cl)cc1`, the result was inactive.

`Cn1c(=O)c2c(nc(CN3CCC(C(N)=O)CC3)n2Cc2ccccc2Cl)n(C)c1=O`: the result was inactive.

Consider `Cc1ccc(-n2c(C)c(C)c3c(N)ncnc32)cc1`, for which the molecule was classed as inactive.

Regarding `CC(=O)c1ccc(-n2c(-c3cc(-c4ccco4)[nH]n3)n[nH]c2=S)cc1`, the call was inactive.

As to `Cc1cc(=O)[nH]c(COc2ccccc2)n1`, the molecule was classed as inactive.

As for `COC(=O)COc1ccc(S(=O)(=O)NCC2CCCO2)cc1Cl` (stereo not given), the molecule was called inactive.

Regarding `Cc1ccc(Nc2nc(-c3ccc(O)c(O)c3)cs2)nc1`, the result was inactive.

Regarding `CCOC(=O)c1sc(NC(=O)COc2ccc3c(c2)OCO3)nc1C`, the outcome was inactive.

Consider `COc1ccccc1OCCOc1ccc(/C=C2\C(=N)N3N=C(S(C)(=O)=O)SC3=NC2=O)cc1`, for which the outcome was inactive.

Turning to `O=C(C=Cc1ccccc1)c1cc(Br)ccc1O`, the result was inactive.

On to `Cc1sc2ncnc(SCC(=O)Nc3ccc(CN4CCCC4)cc3)c2c1C`, for which the result was inactive.

Turning to `Nc1nc(O)c(Sc2ccccc2[N+](=O)[O-])c(=O)[nH]1`, the molecule was classed as inactive.

In the case of `Nn1cnnc1N/N=C/c1ccc(Cl)c([N+](=O)[O-])c1`, the result was inactive.

With `Cc1c(-c2ccc(/C=N/NC(=O)C(=O)Nc3ccccc3F)o2)cccc1[N+](=O)[O-]`, the call was inactive.

For `CC1CCC2C(C1)c1sc(=O)[nH]c1SC2(C)C` (stereo not given), the molecule was called inactive.

Take `COc1ccc(-n2ncc3c(NCCCn4ccnc4)ncnc32)cc1`: the result was inactive.

For the molecule `N#Cc1ccccc1OCC(=O)OCC(=O)N1CCN(C(=O)c2ccco2)CC1`, the molecule was classed as inactive.

Regarding `CCCC(=O)Nc1cc(C)cn(Cc2c(F)cccc2Cl)c1=O`, the molecule was called inactive.

`COc1ccc(-n2nnnc2SCC(=O)c2ccc3c(c2)OCCO3)cc1`: the call was inactive.

`COc1ccc(OCC(=O)NNc2c3ccccc3nc3ccccc23)cc1`: the outcome was inactive.

With `CCOC(=O)N1CCN(C(=S)NCCOC)CC1`, the result was inactive.

Take `O=C(CC1(O)C(=O)Nc2cc(Cl)cc(Cl)c21)c1ccncc1` (stereo not given): the molecule was called inactive.

For the molecule `CC(C)c1ccc(S(=O)(=O)N2CCN(CC(=O)Nc3ccc(Cl)cc3F)CC2)cc1`, the molecule was classed as inactive.

For `NS(=O)(=O)c1ccc(S(=O)(=O)N2CCN(C3CCCC3)CC2)cc1`, the result was inactive.

As for `Cc1cccc(NC(=S)N2CCN(c3ccccc3F)CC2)c1C`, the molecule was called inactive.

For `CC1CCCN(S(=O)(=O)c2ccc(NC(=O)CN3CCN(C)CC3)cc2)C1` (stereo not given), the molecule was called inactive.

For the molecule `O=C(c1ccc(S(=O)(=O)N2CCOCC2)cc1)N(c1cccc(Cl)c1)C1C=CS(=O)(=O)C1` (stereo not given), the outcome was inactive.

`O=C(NCc1ccc(Cl)cc1)c1ccc(S(=O)(=O)N2CCCCC2)cc1`: the molecule was classed as inactive.

For the molecule `Cc1ccc(C(=O)C2CCN(S(=O)(=O)c3ccc(C(=O)O)cc3)CC2)cc1`, the molecule was called inactive.

Consider `CCc1cc(OCCN2C(=O)NC(C)(C)C2=O)ccc1Cl`, for which the molecule was called inactive.

`S=C1NCN(Cc2ccco2)CN1CCc1ccccc1`: the call was inactive.

`Cc1ncc(CO)c2c1Oc1nc(-c3ccccc3)nc(SCC(=O)N3CCOCC3)c1C2`: the call was inactive.

In the case of `CCOC(=O)C(CCCP(=O)(c1ccccc1)c1ccccc1)(NC(C)=O)C(=O)OCC`, the call was inactive.

For the molecule `O=C(Cn1cc(C(F)(F)F)ccc1=O)Nc1ccc2c(c1)OCCO2`, the molecule was classed as inactive.

For the molecule `Cc1ccc(Nc2nnc(SCC(=O)Nc3ccc(S(=O)(=O)N4CCOCC4)cc3)s2)cc1`, the molecule was classed as inactive.

As to `CCN(CC)c1ccc(NC(=O)COC(=O)c2ccc3ccccc3n2)cc1`, the molecule was classed as inactive.

In the case of `COC(=O)C(C)(C)NC(=O)c1cccs1`, the molecule was called inactive.

Take `COc1ccc(OC)c(-c2csc(-c3cccs3)n2)c1`: the call was inactive.

As for `COc1ccc(NC(=O)CN2CCN(S(=O)(=O)N3CCCCCC3)CC2)cc1`, the molecule was called inactive.

`CCOC(=O)c1ccc(S(=O)(=O)N2CCN(c3ccccn3)CC2)cc1`: the molecule was classed as inactive.

As to `O=C(Nc1ccccc1)OCCCCOC(=O)Nc1ccccc1`, the outcome was inactive.

As to `CCc1nc2ccc(C)cc2c(C(=O)NC2CCCCC2C)c1C` (stereo not given), the outcome was inactive.

`O=C(O)c1ccccc1NS(=O)(=O)c1ccc2ccccc2c1`: the molecule was called inactive.

Consider `CCOc1ccccc1Nc1nnc(SCc2ccc(C(=O)OC)o2)s1`, for which the outcome was inactive.

Regarding `COCCNC(=O)c1ccc(CN2CCc3ccccc3C2)cc1`, the outcome was inactive.

Turning to `Cc1ccc(C(=O)Cn2cc([N+](=O)[O-])nc2C)cc1`, the call was inactive.

As to `CC(C)(C)C1CCC2(CC1)C(Nc1cccc(C(F)(F)F)c1)=NC(=S)N2CC#N` (stereo not given), the molecule was classed as inactive.

As for `COc1ccc(CCC(=O)NCCOc2ccccc2Cl)cc1`, the call was inactive.

`CSc1nsc(SCC(=O)Nc2cccc(NC(C)=O)c2)n1`: the call was inactive.

On to `Cc1cccnc1NC(=O)c1ccc(S(=O)(=O)N2CC(C)OC(C)C2)cc1` (stereo not given), for which the call was inactive.

As for `O=C1CCCC(O)=C1N=Nc1cccc(C(=O)O)c1`, the molecule was called inactive.

Regarding `O=C(NNC(=O)c1cccs1)c1ccc(Cl)c([N+](=O)[O-])c1`, the molecule was classed as inactive.

`COc1ccccc1C(=O)NNC(=O)Cc1ccccc1`: the molecule was classed as inactive.

Consider `O=C(CC(=O)NCCc1ccccc1)NCCc1ccccc1`, for which the molecule was classed as inactive.

Turning to `O=C(CNC(=O)c1ccco1)NCC(=O)OCc1ccccc1Cl`, the result was inactive.

As to `CC(C)CC(=O)N1CCC(O)(CS(=O)(=O)Cc2ccccc2Cl)CC1`, the molecule was classed as inactive.

Turning to `O=C(NC1=NCCS1)c1csc2ccccc12`, the result was inactive.

On to `O=C(Nc1cc(C(F)(F)F)ccc1N1CCCC1)C1CC(=O)N(Cc2ccccc2)C1` (stereo not given), for which the molecule was called inactive.

`Cc1cc(C)c(NC(=S)N(C)C)cc1C`: the molecule was called inactive.

On to `COc1ccc(C2/C(=C(\O)c3cccc(OC)c3)C(=O)C(=O)N2c2ccccn2)cc1` (stereo not given), for which the outcome was inactive.

Consider `COc1ccc(C(=O)N[C@H](C(=O)NCc2ccc(C)cc2)C(C)C)cc1`, for which the molecule was classed as inactive.

As to `Cc1ccc(C)c(S(=O)(=O)N2CCCOC2CNC(=O)C(=O)NCc2cccnc2)c1` (stereo not given), the result was inactive.

As to `Nc1c2c(=O)[nH]c(O)cc2nn1-c1ccccc1`, the call was inactive.

As for `COc1ccc(OC)c(C(=O)Nc2c(O)ccc3ccccc23)c1`, the molecule was classed as inactive.

Regarding `O=c1[nH]c(CN2CCCCC2)ccc1O`, the molecule was classed as inactive.

For the molecule `Cc1cc(=O)n2[nH]c(-c3ccco3)nc2n1`, the outcome was inactive.

Turning to `Cc1onc(-c2c(Cl)cccc2Cl)c1C(=O)ONC(=O)c1cc(C(F)(F)F)cc(C(F)(F)F)c1`, the molecule was called inactive.

`O=[N+]([O-])c1ccc(-c2cccnc2)cc1`: the molecule was called inactive.

Consider `O=c1c2ccc([N+](=O)[O-])cc2sn1-c1ccccc1`, for which the result was inactive.

`CCOc1ccccc1NCc1nnc(-c2ccccc2)o1`: the outcome was inactive.

As for `O=C(c1cc(-c2ccc(Cl)c(Cl)c2)on1)N1CCCCCC1`, the call was inactive.

As for `COc1ccc(C)cc1S(=O)(=O)Nc1ccccc1C`, the result was inactive.

Turning to `O=[N+]([O-])c1ccc(N(CC(O)CN2CCCCC2)S(=O)(=O)c2ccccc2)cc1` (stereo not given), the molecule was classed as inactive.

Consider `O=S(=O)(c1ccc2c(c1)nc1n2CCC1)N1CCOCC1`, for which the molecule was called inactive.

`CCCc1nc2sc3ccccc3c(=O)c2c(=O)n1Cc1ccccc1`: the molecule was called inactive.

As to `COc1ccc(CCNc2c([N+](=O)[O-])ncn2C)cc1OC`, the call was inactive.

As for `CCOc1ccccc1N(CC(=O)NCCc1ccc(OC)c(OC)c1)S(=O)(=O)c1ccccc1`, the result was inactive.

Turning to `COCc1[nH][nH]c(=O)c1C=NCC(=O)OC`, the call was inactive.

With `N=C1C(c2nc(-c3ccc(F)cc3)cs2)=C(O)CN1Cc1ccc(Cl)cc1`, the molecule was classed as inactive.

For `CC(C)(C)c1[nH]nc2c1C(C1C=CCCC1)C(C#N)=C(N)O2` (stereo not given), the result was inactive.

For `O=C(NC1CCCCC1)c1ccc(S(=O)(=O)NCc2ccco2)cc1`, the molecule was called inactive.

With `Cn1c(=O)c2c(-c3ccccc3)n(Cc3cccnc3)cc2n(C)c1=O`, the molecule was called inactive.

On to `CCOC(=O)c1c(C)[nH]c(C(=O)NCCN2CCOCC2)c1C`, for which the call was inactive.

Regarding `O=C(CCCN1C(=O)/C(=C/c2cccs2)SC1=S)Nc1ccc(O)c(C(=O)O)c1`, the molecule was called inactive.

Turning to `O=C(CCCN1C(=O)/C(=C/c2ccccc2)SC1=S)Nc1ccc(C(=O)O)c(O)c1`, the molecule was called inactive.

As for `N=c1c(C(=O)NCc2ccco2)cc2c(=O)n3ccccc3nc2n1C1CCCC1`, the outcome was inactive.

For `COc1cccc(CN2CCC(Oc3ccc(C(=O)N4CCCCC4)cc3)CC2)c1O`, the call was inactive.

On to `Cc1ccc(NC(=O)CN(C)CCOc2ccccc2)c([N+](=O)[O-])c1`, for which the call was inactive.

In the case of `CN1CCN(/N=C/c2nc(-c3ccccc3Cl)n3ccccc23)CC1`, the molecule was classed as inactive.

Consider `Cn1c(SCc2ccccc2C#N)nc2ccccc2c1=O`, for which the result was inactive.

Take `COc1cn(-c2ccccc2)nc1C(=O)NCc1ccccc1`: the molecule was classed as inactive.

Consider `C=CCSc1nnc(-c2ccc(Cl)cc2Cl)o1`, for which the molecule was classed as inactive.

Turning to `CCOC(=O)C1=CN(c2cccc(F)c2)C=C(C(=O)OCC)C1c1cc(OC)c(O)c([N+](=O)[O-])c1`, the molecule was called inactive.
